The structures appear in SMILES notation.
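Also: KINOMEscan kinase panel screen.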

In this experiment the test system is CAMK1G. As to conditions: concentration: 1 μM, replicates: in singlicate; n = 1.
Regarding `Cc1ccc(NC(=O)Nc2ccc(Cl)c(C(F)(F)F)c2)cc1-c1ccc(C(=O)Nc2ccncc2)cc1` [GSK1398470], the “%Inh” value is given as 12%.

As for `FC(F)(F)c1ccccc1-c1cc(-c2c[nH]nc2-c2ccccn2)ccn1` [GW679396], the “%Inh” value is 8%.

For the molecule `COC(=O)c1cccc(NC(=O)NC2CCN(c3ccnc(Nc4ccc(F)cc4)n3)C2)c1` (stereo not shown) [GSK1379725], the “%Inh” value is listed as 0%.

As for `Fc1ccc(-c2nn3cccc(F)c3c2-c2ccncc2)cc1` [GW475620], the “%Inh” value was 40%.

Consider `Cc1ccc(NC(=O)Nc2ccc(Cl)cc2)cc1-c1ccc(C(=O)Nc2ccncc2)cc1` [GSK1398472], for which the “%Inh” value came out at 0%.

Consider `COC(=O)C(Cc1ccccc1)NC(=O)NC1CCN(c2ccnc(Nc3ccc(F)cc3)n2)C1` (stereo not shown) [GSK1379714], for which the “%Inh” value is on record as 9%.

As for `COc1ccc(Nc2nccc(NCCNC(=O)Nc3cc(C)ccc3C)n2)cc1` [GSK1379899], the “%Inh” value was 0%.

For the molecule `Fc1ccc(-c2nc3n(c2-c2ccncc2)CCS3)cc1` [GI98581], the “%Inh” value turned out to be 0%.

Regarding `CC(=O)c1cccc(NC(=O)NC2CCN(c3ccnc(Nc4ccc(F)cc4)n3)C2)c1` (stereo not shown) [GSK1379710], the “%Inh” value was 7%.

For `Cc1ccc(-c2nc(Nc3ccncc3)c3ccccc3n2)s1` [GSK189015], the “%Inh” value amounted to 2%.

Take `O=c1cc(N2CCOCC2)nc2n(Cc3cccc(Cl)c3Cl)c3ccccc3n12` [GSK2299009]: the “%Inh” value amounted to 13%.

Consider `Cc1ccccc1Cn1ccn2c(=O)cc(N3CCOCC3)nc12` [GSK2269905], for which the “%Inh” value is reported as 3%.

On to `O=C(Nc1n[nH]c2nc(-c3cccs3)c(Br)cc12)C1CCCC1` [SB-743341], for which the “%Inh” value is 0%.

Regarding `Cn1cncc1-c1cc2c(Nc3ccc(OCc4ccccc4)cc3)ncnc2cn1` [GW281179], the “%Inh” value was determined as 0%.

For `CNc1nc(-c2ccc3c(N)n[nH]c3c2)cc(N2C[C@@H](C(=O)NC3CCCCC3)OC[C@H]2C)n1` [GSK2375584], the “%Inh” value is recorded as 0%.

With `COc1cccc(C2=C(Nc3cc(Cl)c(O)c(Cl)c3)C(=O)NC2=O)c1` [SB-390767], the “%Inh” value is reported as 0%.

In the case of `Cn1cnc2c(N)ncnc21` [SKF-97623], the “%Inh” value is given as 0%.

`O=c1cc(N2CCOCC2)nc2n(Cc3ccccc3F)ccn12` [GSK2297428]: the “%Inh” value came to 5%.

With `COc1ccc(-c2coc3ccc(-c4nnc(C)o4)cc23)cc1`, the “%Inh” value was found to be 5%.

As to `Cc1ccccc1-c1cc(-c2c[nH]nc2-c2ccccn2)ccn1` [GW680061], the “%Inh” value was determined as 0%.

Turning to `Nc1cccc(-c2ccc3c(N)n[nH]c3c2)n1` [GSK2192730], the “%Inh” value stood at 9%.

For the molecule `CNC(=O)c1ccc(C)c(-n2c(C)cc(OCc3ccc(F)cc3F)c(Br)c2=O)c1`, the “%Inh” value is 0%.

Turning to `O=C(Nc1n[nH]c2nc(-c3ccco3)c(Br)cc12)C1CCN(Cc2ccccc2)C1.O=C(O)[C@H](O)[C@@H](O)C(=O)O` (stereo not shown) [SB-742034], the “%Inh” value was 10%.

For the molecule `NS(=O)(=O)c1cccc(N/C=C2\C(=O)Nc3ccc(S(=O)(=O)Cc4c(Cl)cccc4Cl)cc32)c1` [GSK398099], the “%Inh” value came to 26%.

On to `c1ccc(-c2ccnc3[nH]ccc23)cc1` [SB-693578], for which the “%Inh” value was determined as 15%.

For `CNc1nc(-c2ccc3c(N)n[nH]c3c2)cc(N2C[C@@H](C(=O)Nc3ccccc3)CC[C@H]2C)n1` [GSK2298859], the “%Inh” value was 6%.

For the molecule `COC(=O)c1cccc(NC(=O)NC2CCN(c3ccnc(Nc4ccc(OC)cc4)n3)C2)c1` (stereo not shown) [GSK1379746], the “%Inh” value turned out to be 0%.

In the case of `COc1ccc(Nc2nccc(-c3ccc(NC(=O)c4cc5cc(F)ccc5[nH]4)cc3)n2)cc1` [GSK1229496], the “%Inh” value worked out at 6%.

Take `Cl.Cl.Cl.N#Cc1ccc(CCNc2nccc(-c3cccc(CN4CCNCC4)c3)n2)cc1` [GSK2137462]: the “%Inh” value amounted to 24%.

Turning to `O=C(Nc1n[nH]c2cc(-c3ccsc3)ccc12)C1CC1` [SB-732932], the “%Inh” value is given as 23%.

For the molecule `COc1ccc(Nc2nccc(N3CCC(NC(=O)c4cc5ccccc5s4)C3)n2)cc1` (stereo not shown) [GSK1379738], the “%Inh” value was determined as 67%.

As for `COc1ccc2cc(-c3nc(-c4ccccc4C(C)C)[nH]c3-c3ccncc3)ccc2c1` [SB-660566], the “%Inh” value came out at 0%.

In the case of `CC[C@@H]1CO[C@H](C(=O)Nc2ccccc2)CN1c1cc(-c2ccc3c(N)n[nH]c3c2)nc(NC)n1` [GSK2376236], the “%Inh” value turned out to be 13%.

Take `Cc1ccc(NC(=O)c2ccc(Cl)cc2)cc1-c1ccc(C(=O)Nc2ccncc2)cc1` [GSK1398467]: the “%Inh” value turned out to be 9%.

Regarding `COc1cccc(NC(=O)Nc2ccc(C)c(-c3ccc(C(=O)Nc4ccncc4)cc3)c2)c1` [GSK1398474], the “%Inh” value is reported as 0%.

Regarding `COc1ccc(CSc2nnc(-c3ccc4c(c3)CCO4)o2)cc1`, the “%Inh” value is given as 9%.

With `Cc1cccc2c(-c3ccncn3)c(-c3ccc(F)cc3)nn12` [GW515532], the “%Inh” value is on record as 0%.

For the origin of these results see article PMC5540273 (PLoS ONE, 2017).
